Experimental data reported in the supplement of paper PMC11219838.
A number with no mark means an inactive call.

Legend:
Conditions in all cases: 60 µM; 5 days; temperature: 20 °C
[1] = tested on: Meloidogyne hapla J2; assay: proportion of mobile M. hapla J2 relative to DMSO control (fraction of DMSO control); higher = more viable, less nematicidal, active = 0.7 or less
Summary of the method: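 Sealed 96-well plates, each well holding around 25 M. hapla J2 in distilled water with compound pinned to 60 µM final (0.6% v/v DMSO), were shaken at 200 rpm for 5 days at 20 °C. Then 2 µL of 1 M NaOH was added to each well. Microscope-scored mobility was normalised to the mean of DMSO-only wells from the same plate. Eight such wells were on each plate, and the two biological replicates were averaged.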

[2] = tested on: Caenorhabditis elegans dauer (daf-2(e1370)); assay: proportion of mobile C. elegans dauer larvae relative to DMSO control (fraction of DMSO control); higher = more viable, less nematicidal, active = 0.63 or less; extreme values may be limits of the assay
Summary of the method: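 The proportion of mobile worms, relative to DMSO wells, was scored by dissection microscope and averaged over two biological replicates. Worms were C. elegans dauers, about 20 per well in liquid NGM in 96-well plates, generated from synchronized larvae on MYOB plates with E. coli OP50 at 25 °C for 48 h. They were treated with compound pinned to 60 µM final (0.6% v/v DMSO) and kept in sealed plates shaken at 200 rpm for 5 days at 20 °C.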

[3] = tested on: Ditylenchus dipsaci; assay: proportion of mobile D. dipsaci (mixed stage) relative to DMSO control (fraction of DMSO control); higher = more viable, less nematicidal, active = 0.86 or less; extreme values may be limits of the assay
Summary of the method: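 Mobility, expressed relative to DMSO controls, is the mean of two biological replicates. The test organisms were D. dipsaci grown on pea plants in Gamborg B-5 agar and extracted into water by filter funnel, with about 20 added per well of a 96-well plate in distilled water. Compound was pinned to 60 µM final (0.6% v/v DMSO), plates were sealed and shaken at 200 rpm for 5 days at 20 °C, and mobile worms were scored under a microscope once 2 µL 1 M NaOH had been added.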

O=C(CSc1nnc(-c2cccc(Cl)c2)o1)Nc1ccccc1
proportion of mobile M. hapla J2 [1]: 0.813 | proportion of mobile C. elegans dauer larvae [2]: 1 | proportion of mobile D. dipsaci [3]: 1

COc1ccc(Cl)cc1NC(=O)CSc1nnc(-c2ccc(Br)cc2)o1
proportion of mobile M. hapla J2 [1]: 1.03 | proportion of mobile C. elegans dauer larvae [2]: 1 | proportion of mobile D. dipsaci [3]: 1

Cc1ccc(CSc2nnc(-c3ccco3)o2)cc1
proportion of mobile M. hapla J2 [1]: 0.628 (active) | proportion of mobile C. elegans dauer larvae [2]: 0.167 (active) | proportion of mobile D. dipsaci [3]: 1

O=C(CSc1nnc(-c2cc3ccccc3o2)o1)NC1CC1
proportion of mobile M. hapla J2 [1]: 0.928 | proportion of mobile C. elegans dauer larvae [2]: 1 | proportion of mobile D. dipsaci [3]: 1

Cc1ccc(-c2nc(-c3ccccc3Cl)no2)cc1
proportion of mobile M. hapla J2 [1]: 0.998 | proportion of mobile C. elegans dauer larvae [2]: 1 | proportion of mobile D. dipsaci [3]: 1

O=C(CSc1nnc(-c2ccccc2Cl)o1)Nc1nccs1
proportion of mobile M. hapla J2 [1]: 0.992 | proportion of mobile C. elegans dauer larvae [2]: 1 | proportion of mobile D. dipsaci [3]: 1

CC1Cc2ccccc2N1C(=O)CSc1nnc(-c2ccccc2)o1 (stereo unspecified)
proportion of mobile M. hapla J2 [1]: 1.03 | proportion of mobile C. elegans dauer larvae [2]: 1 | proportion of mobile D. dipsaci [3]: 1

COc1cccc(NC(=O)c2ccccc2-c2nc(-c3ccccc3Cl)no2)c1
proportion of mobile M. hapla J2 [1]: 0.918 | proportion of mobile C. elegans dauer larvae [2]: 1 | proportion of mobile D. dipsaci [3]: 1

Cc1ccc(-c2nnc(SCC(=O)Nc3cc(C)c(C)cc3Br)o2)cc1
proportion of mobile M. hapla J2 [1]: 0.792 | proportion of mobile C. elegans dauer larvae [2]: 1 | proportion of mobile D. dipsaci [3]: 1

Brc1ccccc1-c1nc(-c2ccc3c(c2)OCO3)no1
proportion of mobile M. hapla J2 [1]: 1.04 | proportion of mobile C. elegans dauer larvae [2]: 1 | proportion of mobile D. dipsaci [3]: 1

COc1ccc(-c2nnc(SCc3cccc(C#N)c3)o2)cc1
proportion of mobile M. hapla J2 [1]: 0.785 | proportion of mobile C. elegans dauer larvae [2]: 1 | proportion of mobile D. dipsaci [3]: 1

Cc1cccc(-c2noc(-c3ccc(F)cc3)n2)c1
proportion of mobile M. hapla J2 [1]: 0.642 (active) | proportion of mobile C. elegans dauer larvae [2]: 1 | proportion of mobile D. dipsaci [3]: 1
